Assay [1] in a line: binders of probe aFSTL3 on microarray, primary screen, stem cell growth factor project, biochemical, small-molecule microarray, fluorescence 635/667 (AID 1064).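 Note: measures binding of the biotinylated anti-FSTL3 antibody to printed compounds.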 The settings on record: higher = more signal.
Assay [2] in a line: binders from COS7 lysate, DM2A8 probe, primary screen, torsin A project, cell lysate, small-molecule microarray, fluorescence 635/667 (AID 1065). The settings on record: higher = more signal, COS7 lysate expressing mutant human TOR1A.
A short description of assay [3]: binders of probe aFGF2 on microarray, primary screen, stem cell growth factor project, biochemical, small-molecule microarray, fluorescence 635/667 (AID 1067).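 Note: measures binding of biotinylated aFGF2 protein to printed compounds on slides; z-score merges feature fluorescence and signal-to-noise across triplicate slides.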 The note with it: higher = more signal.
A short description of assay [4]: binders of probe aFGF10 on microarray, primary screen, stem cell growth factor project, biochemical, small-molecule microarray, fluorescence 635/667 (AID 1071).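 Note: score merges 667 nm spot intensity and signal to noise from triplicate slides.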 The note with it: higher = more signal.
The target of assay [5] is Neurogenic locus notch homolog protein 2 (Homo sapiens) (UniProt Q04721). As to the kind of experiment: Notch2 binders on small-molecule microarrays, primary screen, biochemical, small-molecule microarray, 635 nm fluorescence, stem cell growth factors (AID 1073). The settings on record: Notch2 binding, higher = more signal.
Assay [6] has as its target Pro-neuregulin-1, membrane-bound isoform (Homo sapiens) (UniProt Q02297). The assay can be described thus: NRG1 binders on small-molecule microarrays, primary screen, psychiatric disease protein project, biochemical, small-molecule microarray, fluorescence 635/667 (AID 1075).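 Note: score combines 667 nm spot fluorescence with signal to noise.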 The note with it: NRG1 binding, 635 nm fluorescence, higher = more signal.
For assay [7], the system named is Neuregulin-1 EGF-like domain. As to the kind of experiment: binders of neuregulin-1 EGF-like domain, primary screen, biochemical, small-molecule microarray, 635 nm fluorescence (AID 1081).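 Note: binding of the protein to compounds printed on small-molecule microarray slides.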 The settings on record: small-molecule microarray binding, higher = more signal.
Assay [8] can be described thus: FRG1 promoter luciferase signal modulators, primary screen, FRG1 inhibition for FSHD, cell-based, C2C12 myotubes, firefly/Renilla luciferase, luminescence (AID 1084). The settings on record: higher = more signal, called active from +8 up or from −8 down.
Assay [9] is described as follows: binders of probe aFST on microarray, primary screen, stem cell growth factor project, biochemical, small-molecule microarray, fluorescence 635/667 (AID 1086).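 Note: score merges 667 nm fluorescence with signal-to-noise of each printed compound spot.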 The note with it: higher = more signal.
Assay [10] in a line: binders of probe aHhip on microarray, primary screen, stem cell growth factor project, biochemical, small-molecule microarray, fluorescence 635/667 (AID 1087).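 Note: score merges spot fluorescence at 667nm with spot signal to noise ratio.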 The note with it: higher = more signal.
The subject of assay [11] is PRMT1 (protein arginine N-methyltransferase 1). The assay can be described thus: PRMT1 binders on small-molecule microarrays, primary screen, biochemical, small-molecule microarray, 635 nm fluorescence (AID 1088).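 Note: binding of Prmt1 protein to compounds spotted on small-molecule microarray slides.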 The settings on record: small-molecule microarray binding, higher = more signal.
Assay [12] can be described thus: yeast growth modulation, basal conditions, primary screen, YJM789 clinical isolate, OD600, 24 h (AID 1089).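 Note: growth of clinical yeast isolate S. cerevisiae YJM 789 seeded 1000 cells per well; test concentration not given here.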 The note with it: S. cerevisiae YJM789 growth, higher = more signal, called active from +8 up or from −8 down.
Assay [13] can be described thus: fission yeast growth modulation, primary screen, strain 972, OD600, 24 h, no modulator (AID 1090).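 Note: basal condition with compound alone and no growth modifier present; test concentration not given here.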 The settings on record: S. pombe 972 growth, higher = more signal, called active from +8 up or from −8 down.
Assay [14] is described as follows: S. cerevisiae growth modulation with rapamycin, primary screen, strain BY4716, OD600, 96 h (AID 1091). Note: test concentration not given here. The note with it: higher = more signal, called active from +8 up or from −8 down.
Assay [15] addresses Torsin-1A-interacting protein 2 (Homo sapiens) (UniProt Q8NFQ8). As to the kind of experiment: LULL1 binders on small-molecule microarray, primary screen, cell lysate, human LULL1 lysate, 635/667 nm fluorescence (AID 1092).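 Note: probe is lysate of COS7 cells overexpressing human LULL1; score merges per-feature 667 nm fluorescence with signal-to-noise.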 The note with it: hLULL1 lysate binding, 635 nm fluorescence, higher = more signal.
Assay [16] is described as follows: E. coli growth modulation, two-sided OD650, primary screen, E. coli filamentation project, strain DRC41, 24 h (AID 1093).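 Note: MC1000 strain lacking acrAB efflux and sulA so SOS filamentation is blocked; test concentration not given here.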 The settings on record: OD650, 24 h, higher = more signal, called active from +8 up or from −8 down.
Assay [17] in a line: small-molecule microarray binders of probe aLefty2, primary screen, biochemical, biotinylated probe, 635/667 nm fluorescence (AID 1094).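 Note: score merges spot fluorescence near 667 nm with spot signal-to-noise ratio.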 The note with it: higher = more signal.
The subject of assay [18] is Noggin (protein binding on small-molecule microarray). The assay can be described thus: Noggin binders on small-molecule microarray, primary screen, biochemical, 635/667 nm fluorescence (AID 1095).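 Note: score merges 667 nm feature fluorescence with signal to noise over triplicate slides.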 The settings on record: 635 nm fluorescence, higher = more signal.
In assay [19] the target is Neurogenic locus notch homolog protein 3 (Homo sapiens) (UniProt Q9UM47). The assay can be described thus: NOTCH3 binders on small-molecule microarray, primary screen, biochemical, 635/667 nm fluorescence (AID 1096). The note with it: NOTCH3 binding, 635 nm fluorescence, higher = more signal.
The nature of assay [20]: small-molecule microarray binders of probe aEGFR, primary screen, biochemical, biotinylated probe, 635/667 nm fluorescence (AID 1097).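 Note: probe is a biotinylated anti-EGFR antibody binding compounds printed on slides; score combines fluorescence near 667 nm and signal to noise of each spot.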 The settings on record: higher = more signal.

In PubChem BioAssay one finds composite z-score and z-score data, which are given here for five molecules.

Structures are written as SMILES. Active and inactive are the calls of the source.

Sequence of Neurogenic locus notch homolog protein 2 (Homo sapiens) (Q04721 whole entry, looked up, canonical isoform): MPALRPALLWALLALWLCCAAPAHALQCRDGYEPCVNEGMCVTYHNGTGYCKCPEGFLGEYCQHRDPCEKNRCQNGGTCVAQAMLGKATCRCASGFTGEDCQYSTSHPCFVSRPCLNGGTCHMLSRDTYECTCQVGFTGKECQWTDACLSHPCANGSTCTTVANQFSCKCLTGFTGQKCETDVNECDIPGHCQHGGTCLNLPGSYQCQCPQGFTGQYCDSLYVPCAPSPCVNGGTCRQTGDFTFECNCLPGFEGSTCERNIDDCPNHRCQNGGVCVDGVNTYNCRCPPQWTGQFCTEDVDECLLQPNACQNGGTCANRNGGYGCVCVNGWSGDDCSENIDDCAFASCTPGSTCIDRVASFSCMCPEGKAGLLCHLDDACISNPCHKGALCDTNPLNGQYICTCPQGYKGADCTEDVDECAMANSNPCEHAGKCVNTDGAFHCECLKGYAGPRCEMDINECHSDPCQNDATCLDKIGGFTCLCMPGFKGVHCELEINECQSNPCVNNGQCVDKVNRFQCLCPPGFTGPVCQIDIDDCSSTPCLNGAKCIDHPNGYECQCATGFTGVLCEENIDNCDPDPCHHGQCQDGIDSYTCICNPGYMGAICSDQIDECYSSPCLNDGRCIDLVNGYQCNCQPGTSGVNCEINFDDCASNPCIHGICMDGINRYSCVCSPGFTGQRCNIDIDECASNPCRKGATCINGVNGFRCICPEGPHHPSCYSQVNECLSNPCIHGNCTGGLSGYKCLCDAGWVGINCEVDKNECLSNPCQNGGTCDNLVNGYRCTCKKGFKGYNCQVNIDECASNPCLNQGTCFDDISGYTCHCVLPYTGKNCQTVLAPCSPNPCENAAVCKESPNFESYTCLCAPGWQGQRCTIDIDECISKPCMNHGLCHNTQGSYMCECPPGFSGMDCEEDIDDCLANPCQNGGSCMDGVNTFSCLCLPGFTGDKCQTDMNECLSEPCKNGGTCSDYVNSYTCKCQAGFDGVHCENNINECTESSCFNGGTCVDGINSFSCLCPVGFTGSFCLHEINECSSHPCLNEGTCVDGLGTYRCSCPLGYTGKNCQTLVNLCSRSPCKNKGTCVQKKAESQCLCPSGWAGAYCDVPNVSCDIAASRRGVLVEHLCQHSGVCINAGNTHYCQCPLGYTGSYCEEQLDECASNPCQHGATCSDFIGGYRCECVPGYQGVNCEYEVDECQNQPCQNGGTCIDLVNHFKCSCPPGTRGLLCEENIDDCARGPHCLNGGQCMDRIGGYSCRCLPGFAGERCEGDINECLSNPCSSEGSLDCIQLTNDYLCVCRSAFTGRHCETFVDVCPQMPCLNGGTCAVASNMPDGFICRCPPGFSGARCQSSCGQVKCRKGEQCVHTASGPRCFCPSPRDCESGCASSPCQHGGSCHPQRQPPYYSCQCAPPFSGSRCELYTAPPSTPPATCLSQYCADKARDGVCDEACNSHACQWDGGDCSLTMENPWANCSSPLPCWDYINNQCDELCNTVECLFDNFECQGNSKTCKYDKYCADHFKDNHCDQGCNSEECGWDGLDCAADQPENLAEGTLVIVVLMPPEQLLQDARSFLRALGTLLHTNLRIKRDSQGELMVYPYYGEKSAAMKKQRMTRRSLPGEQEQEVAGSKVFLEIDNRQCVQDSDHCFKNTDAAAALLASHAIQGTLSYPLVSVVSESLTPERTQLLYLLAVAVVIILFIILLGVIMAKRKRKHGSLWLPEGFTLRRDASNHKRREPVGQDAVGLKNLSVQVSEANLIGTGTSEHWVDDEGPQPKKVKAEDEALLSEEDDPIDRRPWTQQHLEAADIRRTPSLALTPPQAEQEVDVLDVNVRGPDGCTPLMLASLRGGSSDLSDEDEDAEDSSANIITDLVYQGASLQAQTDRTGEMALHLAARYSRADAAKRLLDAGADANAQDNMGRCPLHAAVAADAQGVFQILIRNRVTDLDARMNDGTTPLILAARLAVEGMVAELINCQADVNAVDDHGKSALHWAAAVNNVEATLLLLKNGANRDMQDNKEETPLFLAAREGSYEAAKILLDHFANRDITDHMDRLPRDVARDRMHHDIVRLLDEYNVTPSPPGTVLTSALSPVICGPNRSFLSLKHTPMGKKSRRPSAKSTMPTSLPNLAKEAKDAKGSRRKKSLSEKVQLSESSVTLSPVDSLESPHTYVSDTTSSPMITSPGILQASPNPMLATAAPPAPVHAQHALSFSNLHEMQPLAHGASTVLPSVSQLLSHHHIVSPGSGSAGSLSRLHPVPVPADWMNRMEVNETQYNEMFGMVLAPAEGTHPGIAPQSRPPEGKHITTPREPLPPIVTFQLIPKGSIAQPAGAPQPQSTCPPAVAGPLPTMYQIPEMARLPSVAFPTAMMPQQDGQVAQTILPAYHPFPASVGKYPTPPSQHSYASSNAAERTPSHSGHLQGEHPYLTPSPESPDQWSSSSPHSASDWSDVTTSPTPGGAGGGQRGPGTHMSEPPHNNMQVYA
Sequence of Pro-neuregulin-1, membrane-bound isoform (Homo sapiens) (Q02297 whole entry, looked up, the tested form may be a part, canonical isoform): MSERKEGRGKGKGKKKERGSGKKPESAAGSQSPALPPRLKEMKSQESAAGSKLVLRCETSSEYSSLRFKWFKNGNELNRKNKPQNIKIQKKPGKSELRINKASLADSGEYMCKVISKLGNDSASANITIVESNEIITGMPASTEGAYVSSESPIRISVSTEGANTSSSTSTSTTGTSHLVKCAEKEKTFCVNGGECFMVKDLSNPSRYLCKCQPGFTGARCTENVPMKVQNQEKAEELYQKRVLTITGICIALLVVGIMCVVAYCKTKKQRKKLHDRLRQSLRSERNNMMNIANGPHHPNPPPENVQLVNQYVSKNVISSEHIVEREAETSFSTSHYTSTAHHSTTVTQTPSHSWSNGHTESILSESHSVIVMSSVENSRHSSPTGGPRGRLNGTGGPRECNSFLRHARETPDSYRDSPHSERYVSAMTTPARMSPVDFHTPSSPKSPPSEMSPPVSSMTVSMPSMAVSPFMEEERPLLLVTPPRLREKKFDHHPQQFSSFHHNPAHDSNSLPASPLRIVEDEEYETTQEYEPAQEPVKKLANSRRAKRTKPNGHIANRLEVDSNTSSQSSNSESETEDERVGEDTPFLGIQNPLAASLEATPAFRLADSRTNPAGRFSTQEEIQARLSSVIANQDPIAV
Sequence of Torsin-1A-interacting protein 2 (Homo sapiens) (Q8NFQ8 whole entry, looked up): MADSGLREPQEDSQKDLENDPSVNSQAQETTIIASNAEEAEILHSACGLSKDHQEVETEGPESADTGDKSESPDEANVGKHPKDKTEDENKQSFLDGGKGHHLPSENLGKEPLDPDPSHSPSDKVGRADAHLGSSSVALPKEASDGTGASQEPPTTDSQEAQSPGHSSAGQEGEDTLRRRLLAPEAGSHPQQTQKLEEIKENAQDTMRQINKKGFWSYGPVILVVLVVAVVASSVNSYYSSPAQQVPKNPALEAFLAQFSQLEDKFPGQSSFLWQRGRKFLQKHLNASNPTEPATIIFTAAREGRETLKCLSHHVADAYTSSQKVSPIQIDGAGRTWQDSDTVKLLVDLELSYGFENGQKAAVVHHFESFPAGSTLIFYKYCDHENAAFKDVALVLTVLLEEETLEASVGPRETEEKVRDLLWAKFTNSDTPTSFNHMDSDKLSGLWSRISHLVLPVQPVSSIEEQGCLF

Consider `Cc1ccc(S[C@]2(C(=O)NCC(C)C)CC(=O)N(C3CCCCC3)[C@@H]2c2ccc(CO)cc2I)cc1`, for which the composite z-score in assay [1] is -0.25; in assay [2] it was 0.0044; in [3], 0.062; in [4] it was 0.384; in [5], 0.939; in assay [6] it was 1.42. Further, the composite z-score in assay [7] is 1.03; in assay [9], 0.0997; in [10] it was -0.166; in [11], 1.56; in [15] it was 2.59; in assay [17], 0.11. For the same molecule, the composite z-score was 0.165 in assay [18], 1 in [19] and -0.276 in assay [20]. For the same molecule, the z-score in assay [8] was -2.29 (inactive); in [12] it was -0.525 (inactive); in [13], 0.293 (inactive); in assay [14], -0.0866 (inactive); in [16], 0.12 (inactive).
As to `COc1cc2c(cc1OC)CN(C(=O)[C@@H]1[C@H]3C(=O)O[C@H](c4ccccc4)[C@H](c4ccccc4)N3[C@H](c3ccc(OCCO)cc3)[C@@]13C(=O)Nc1ccc(C#CCCO)cc13)CC2`, the composite z-score is -0.0108 in [1]; 0.718 in [2]; 0.105 in [3]; 0.944 in assay [4]; 1.56 in assay [5]; 1.58 in assay [6]. Further, the composite z-score amounted to 1.27 in [7]; 0.0774 in assay [9]; 0.169 in assay [10]; 1.54 in assay [11]; 3.38 in [15]; 0.674 in [17]. Also, the composite z-score in [18] worked out at 1.46; in [19], 1.08; in assay [20], 0.276. Besides, the z-score in [8] is 0.838 (inactive); in assay [12] it was 1.68 (inactive); in [13], -0.283 (inactive); in [14], 3.2 (inactive); in assay [16], 2 (inactive).
Take `COc1cc(NN2C(C(O)c3ccc(I)cc3)C=CC3C(=O)N(C)C(=O)C32)cc(OC)c1OC` (stereo not given): the composite z-score is 0.495 in assay [1]; -0.363 in assay [2]; -0.0207 in assay [3]; 0.0488 in [4]; 1.52 in [5]; 1.96 in assay [6]. Also, the composite z-score in assay [7] is 1.14; in [9], -0.0647; in assay [10], -0.0237; in [11], 0.0146; in assay [15] it was 2.75; in assay [17], 0.0283. Besides, the composite z-score is -0.131 in assay [18], -0.325 in assay [19] and 0.113 in assay [20]. In addition, the z-score in assay [8] is 0.777 (inactive); in assay [12], 0.896 (inactive); in assay [13], 0.605 (inactive); in assay [14], 0.0514 (inactive); in [16] it was 0.202 (inactive).
Turning to `COc1ccccc1CN1C(=O)c2ccccc2[C@](Cc2ccccc2I)(C(=O)NCCN2CCOCC2)[C@@H]1c1ccc(CO)cc1`, the composite z-score in assay [1] was -0.291; in [2] it was 0.148; in assay [3] it was 0.103; in [4], 0.479; in assay [5], 1.37; in assay [6], 1.39. Further, the composite z-score in assay [7] was 1.3; in assay [9] it was 1.08; in assay [10], -0.189; in assay [11], 1.54; in assay [15] it was 3.27; in assay [17] it was -0.0028. Moreover, the composite z-score in [18] is 1.12; in assay [19], 1.09; in assay [20] it was -0.0502. In addition, the z-score is -3.32 (inactive) in assay [8]; -2.4 (inactive) in assay [12]; 0.548 (inactive) in assay [13]; -0.168 (inactive) in [14]; 0.0429 (inactive) in assay [16].
`C=C(/C(=C/C[C@@H](OC(=O)c1ccncc1)c1cccc(OCCO)c1)c1cc(C(=O)OC)ccc1OC)C(C)C`: the composite z-score in assay [1] is -0.295; in assay [2] it was 0.679; in assay [3] it was -0.0549; in assay [4], 0.579; in [5], 0.868; in assay [6] it was 0.826. In addition, the composite z-score in assay [7] was 0.981; in [9] it was 0.351; in assay [10] it was -0.0994; in assay [11] it was 1.33; in assay [15], 1.54; in assay [17], 0.0233. The composite z-score in assay [18] is 0.548; in assay [19] it was 0.93; in assay [20], -0.0476. Besides, the z-score is -1.61 (inactive) in assay [8]; -0.117 (inactive) in assay [12]; -1.22 (inactive) in assay [13]; -0.35 (inactive) in assay [14]; 1.03 (inactive) in [16].
